Assay outcomes deposited in PubChem by National Center for Advancing Translational Sciences (NCATS).
TDP1 cell noCPT: qHTS for Inhibitors of human tyrosyl-DNA phosphodiesterase 1 (TDP1): qHTS in cells in absence of CPT. hit rate 15% among 420,000. DT40 Tdp1-/- hTDP1 cells, no CPT, ATP luminescence, 48 h. Potency, µM (titrated, usually from 46.2 µM), actives largely listed as inhibitors; also: nearly all actives have a fitted effect of over 55% in size
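No-CPT arm: Tdp1-/-;hTDP1 DT40 cells (400/well) plus compounds, incubated ≥48 hr at 37 °C. Readout CellTiter-Glo luminescence.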
ClpP mod: qHTS Assay for Activators of ClpP; ATP-dependent Clp protease proteolytic subunit (Bacillus subtilis (strain 168)), P80244; purified B. subtilis ClpP, FRET peptide cleavage, 20 min; Potency, µM (highest dose often 57.5 µM); hit rate 1.9% among 340,000; AID 651965, 2013; active = well fitted falling curve with a large enough effect; inconclusive = small, poorly fitted or top-dose-only effect; inactive = no such curve, though single readings can be large or run the other way; also: the source files actives as falling curves though it sought activators and does not explain the sign; nearly all actives have a fitted effect of over 65% in size
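FRET quenching reversal measured ClpP activation: 10 microg/mL B. subtilis ClpP at pH 8 with the FRET-FV decapeptide, read at 430 nm after 320 nm excitation. The 20-min minus 0-min signal was scaled between DMSO/no-enzyme wells and ADEP (5.8 microM final).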
TDP1 cell CPT: growth inhibition of DT40 Tdp1-/-;hTDP1 cells with camptothecin (screen for TDP1 inhibitors); chicken DT40 Tdp1-/-;hTDP1 cells + 20 nM CPT, ATP luminescence, 48 h; Potency, µM (top dose mostly 46.2 µM), actives largely listed as inhibitors; hit rate 12% among 420,000; also: nearly all actives have a fitted effect of over 55% in size
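Chicken DT40 Tdp1-/- cells stably complemented with human TDP1 were seeded at 400 cells/well in medium containing 20 nM camptothecin, exposed to pin-transferred compounds, and grown at 37 °C for at least 48 hr. Viability was read as ATP luminescence.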
TDP1 block: blocks human tyrosyl-DNA phosphodiesterase 1. Q9NUW8. Potency, µM (highest dose often 130 µM), most hits filed as inhibitors. hit rate 0.28% among 350,000. recombinant TDP1, AlphaScreen DNA substrate cleavage; also: nearly all actives have a fitted effect of over 40% in size
Target sequence (Q9NUW8 whole entry, looked up): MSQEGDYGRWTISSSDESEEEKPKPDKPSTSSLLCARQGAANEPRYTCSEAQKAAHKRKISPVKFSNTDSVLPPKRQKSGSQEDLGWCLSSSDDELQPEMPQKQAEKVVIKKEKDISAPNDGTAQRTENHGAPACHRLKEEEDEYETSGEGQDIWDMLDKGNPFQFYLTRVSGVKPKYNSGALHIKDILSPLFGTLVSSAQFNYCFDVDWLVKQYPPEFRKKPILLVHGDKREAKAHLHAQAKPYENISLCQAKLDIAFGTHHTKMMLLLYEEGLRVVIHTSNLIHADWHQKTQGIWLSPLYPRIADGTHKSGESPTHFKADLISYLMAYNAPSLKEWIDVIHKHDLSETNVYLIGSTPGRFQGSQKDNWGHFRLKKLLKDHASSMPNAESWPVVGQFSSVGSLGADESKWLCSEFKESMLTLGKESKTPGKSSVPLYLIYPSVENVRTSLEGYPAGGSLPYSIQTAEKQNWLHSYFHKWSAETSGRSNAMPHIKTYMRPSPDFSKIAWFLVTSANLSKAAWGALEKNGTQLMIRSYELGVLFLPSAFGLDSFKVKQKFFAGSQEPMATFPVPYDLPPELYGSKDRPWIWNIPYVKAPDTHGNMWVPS
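Tdp1 1 nM final; 15 min RT w/ cpd; substrate 15 nM, 5 min; beads 10 ug/ml, 10 min; AlphaScreen read. Neg ctrl: no enzyme.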
Hits are given with their value; - = inactive; ? = inconclusive; . = no result given; ! = not confirmed by another sample; [ ] = dose if it differs, or a comment. Rows were chosen to be rich in hits. Some 17% of all compounds tested hit in one or more screens of this group. Unless noted, calls follow the shape of the dose curve; as a rule, active = well fitted curve in the direction sought with a large enough effect; inconclusive = small, poorly fitted or top-dose-only effect, or another doubt; inactive = no such curve, though single readings can be large; an effect the other way counts as inactive or inconclusive.

SMILES	TDP1 cell noCPT	ClpP mod	TDP1 cell CPT	TDP1 block
Cc1ccc(N2C(=O)CC(N(O)C3CC(=O)N(c4ccc(C)cc4)C3=O)C2=O)cc1 (stereo not given)	?	-	?	-
CCc1nc2c(c(SC)nn2-c2ccccc2)c(N)c1C(=O)OC	-	31.6µM	?	-
O=C(CCN1C(=O)/C(=C/c2ccccc2Cl)SC1=S)NCCc1ccc(O)cc1	9.2µM	-	?	-
COc1ccc(OCC(=O)Nc2cc(-c3nn4c(C)nnc4s3)ccc2C)cc1	-	-	-	-
C=C1CCN(C(Cc2ccccc2)C(=O)NCc2ccccc2)S(=O)(=O)c2ccccc21 (stereo not given)	.	.	.	-
Cc1ccc2c(c1)N(C(=O)C1CCN(S(=O)(=O)c3c(C)noc3/C=C/c3ccccc3F)CC1)CCO2	?	?	-	-
COC(=O)C[C@@H]1CC[C@@H](NS(=O)(=O)c2ccc(F)cc2)[C@@H](CO)O1	-	-	-	.
CN1CC(=O)N(CC(=O)N2N=C(c3ccc(Cl)cc3)CC2c2ccco2)C1=O (stereo not given)	?	-	?	-
O=C(Nc1ccc(Nc2ccccc2)cc1)c1ccco1	20.6µM	-	20.6µM	-
O=C(CNc1cccc(S(=O)(=O)N2CCOCC2)c1)Nc1cccc(Br)c1	?	28µM	?	.
CC[n+]1c(/C=C/N(C)c2ccccc2)n(-c2ccccc2)c2ccc(-c3nc4ccccc4s3)cc21	0.731µM	-	0.82µM	-
CSc1ncc(C(=O)Nc2cc(C)cc(C)c2)c(-c2ccccc2)n1	?	-	-	-
Cc1[nH][nH]c(=O)c1C(c1c(C)[nH][nH]c1=O)c1cn(Cc2ccc(F)cc2)c2ccccc12	5.2µM	?	6.5µM	-
COc1ccc(NC(=O)N(C)C[C@H]2OCCCC[C@@H](C)Oc3ccc(NC(=O)c4ccccc4)cc3C(=O)N([C@H](C)CO)C[C@@H]2C)cc1	20.6µM	-	?	.
COc1cccc(CNC(=O)c2ccc(-c3nc(CS(=O)(=O)c4ccccc4)c(C)o3)cc2)c1	23µM	-	?	-
CCc1ccc2nc(SCC(=O)Nc3nnc(C)s3)c(C)cc2c1	?	-	9.2µM	-
CCCSc1ccc([C@@H]2[C@H]3C(=O)N(CC)C(=O)[C@H]3[C@]3(C(=O)OC)CCCCN23)cc1	16µM	-	?	-
Cc1cc(=O)n(Cc2ccccc2)c2c1c(C)nn2C	?	-	?	-
NS(=O)(=O)c1cc2c(cc1Cl)NC(c1ccccc1OCC(=O)O)NS2(=O)=O (stereo not given)	?	.	-	-
COc1ccc(NC(=O)c2cc(-c3ccccn3)nc3ccccc23)c(OC)c1	15µM	.	29µM	-
COc1ccc(/C=N/Nc2nccnc2Cl)cc1	20.6µM	-	9.2µM	-
Cc1cccc(C(=O)Nc2cccc(OCc3cc(=O)n4c(C)csc4n3)c2)c1	?	-	?	-
CCc1ccc(NC(=O)COCc2cc(-c3ccc(F)cc3)on2)cc1	-	-	-	-
CCOc1ccccc1-c1nc(-c2ccc(NC(=O)c3ccc(Br)o3)cc2)no1	?	-	23µM	-
CCCN(C(=O)COC(=O)CNC(=O)c1ccc2ccccc2c1)c1c(N)n(Cc2ccccc2)c(=O)[nH]c1=O	-	.	-	-[0.505 µM]
SMILES	TDP1 cell noCPT	ClpP mod	TDP1 cell CPT	TDP1 block
COc1cc(OC)cc(C(=O)N(Cc2ccco2)Cc2cccs2)c1	?	-	?	-
Cc1sc2ncnc(SCC(=O)c3ccc4c(c3)OCCO4)c2c1-c1ccccc1	9.2µM	-	6.5µM	-
Cc1cc(=O)n(CC(=O)N2CCN(c3ccc(F)cc3)CC2)c2c1c(C)nn2C	21µM	-	18µM	-
COc1ccc(NC(=O)Cn2c(=O)c3cc(Cl)ccc3n3nncc23)cc1	-	-	-	-
CCOc1ccccc1Nc1nc(-c2sc(NC(=O)c3ccco3)nc2C)cs1	15µM	-	15µM	-
COC(=O)c1ccc(C(=O)N2CCCC(Nc3ccc(C(C)C)cc3)C2)cc1 (stereo not given)	-	-	-	-
O=C(O)CCC(=O)c1ccc2c(c1)OCCO2	-	-	-	-
CCC(=O)Nc1ccc(/C(C)=N/NC(=O)c2c(Br)c(C)nn2C)cc1	14.6µM	-	?	-
COc1ccccc1-c1sc2ccccc2c1C#Cc1ccc(N(C)C)cc1	?	-	-	-
Cc1ccc(N2CCN(C(=O)CCS(=O)(=O)c3cc4c(cc3Cl)NC(=O)CO4)CC2)c(C)c1	20.6µM	-	23.1µM	-
COc1cccc(NC(=O)N2CCCC2C(=O)NCc2ccccc2)c1 (stereo not given)	-	-	-	-
Cc1ccccc1C(=O)Nc1cccc(OCc2cc(=O)n3c(C)csc3n2)c1	-	-	-	-
COc1cc(C(=O)O[C@H]2C/C(C)=C/CC[C@@]3(C)O[C@@H]3[C@H](O)[C@@H]2C(C)C)cc(OC)c1OC	23µM	-	16µM	.
COC(=O)CCCC1=CC2=CC(=O)C(C)(OC(=O)c3cccs3)C(=O)C2=CN1C(CO)CO (stereo not given)	.	.	.	-[12.3 µM]
O=C(COc1ccc(Cl)cc1)Nc1cccc(S(=O)(=O)NC2=NCCCCC2)c1	?	-	?	-[0.505 µM]
Oc1ccccc1C1C=C(c2ccc3c(c2)OCO3)NC(c2c(F)cccc2Cl)N1 (stereo not given)	.	.	.	-
COc1ccc(S(=O)(=O)N2CCOCC2)cc1NC(=O)CN(C)CC(=O)Nc1cccc(F)c1	-	-	-	-
Fc1ccc(NC(=S)N/N=C/c2cccc(Br)c2)c(F)c1	4.1µM	-	6.5µM	-
CCOC(=O)c1c(NC(=O)C(=O)N/N=C/c2ccc(O)c(OC)c2)sc2c1CCCCC2	23µM	-	?	-
CCn1c(/C=C/Nc2ccccc2)[n+](CC)c2cc(Cl)c(Cl)cc21	3.3µM	-	2.6µM	-
CCCCCCCCOC(=O)/C=C/c1c(C)[nH]c(=O)[nH]c1=O	7.3µM	-	?	-
CC(/C=C/c1ccccc1)=N\NC(N)=S	21µM	-	18µM	-
COc1ccc(OC)c2c(/C=C/c3c(C)[nH]c4ccccc34)ccnc12	11.2µM	-	10µM	.
Cc1cc(C)c(C(=O)N2CCC(N3CCC(C(=O)NC(C)C)CC3)CC2)o1	-	-	-	-
Cc1cc2cc(CCNC(=O)c3cccs3)c(=O)[nH]c2cc1C	?	?	?	-
